Results published in PubChem BioAssay AID488969 (Vanderbilt High Throughput Screening Facility, 2010).
Several values for one entry are separate records, joined by “and”; a condition that tells them apart may be missing. Identical values can stand only once. The full ranking holds about 110,000 compounds; the median of “z-score” is about -0.1, and the highest 2% start at about 2. This excerpt belongs to a sample that is enriched for the highest values. Activity calls are given as the source filed them.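 Rule for the calls: active = z-score in the third read window above 3 or below -3; inactive = the rest.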

Biological target: Metabotropic glutamate receptor 8 (Rattus norvegicus) (UniProt P70579)
Assay: mGluR8 Gi/Go-coupled signaling modulation – cell-based, rat, thallium flux, HTS, primary screen (AID 488969)
Conditions: HEK293 rat mGluR8, GIRK (G protein-gated inwardly rectifying potassium channel) thallium flux, FluoZin2; at 10 µM; stronger effect = higher value; submaximal glutamate (EC20) added with thallium

Sequence of Metabotropic glutamate receptor 8 (Rattus norvegicus) (P70579 whole entry, looked up): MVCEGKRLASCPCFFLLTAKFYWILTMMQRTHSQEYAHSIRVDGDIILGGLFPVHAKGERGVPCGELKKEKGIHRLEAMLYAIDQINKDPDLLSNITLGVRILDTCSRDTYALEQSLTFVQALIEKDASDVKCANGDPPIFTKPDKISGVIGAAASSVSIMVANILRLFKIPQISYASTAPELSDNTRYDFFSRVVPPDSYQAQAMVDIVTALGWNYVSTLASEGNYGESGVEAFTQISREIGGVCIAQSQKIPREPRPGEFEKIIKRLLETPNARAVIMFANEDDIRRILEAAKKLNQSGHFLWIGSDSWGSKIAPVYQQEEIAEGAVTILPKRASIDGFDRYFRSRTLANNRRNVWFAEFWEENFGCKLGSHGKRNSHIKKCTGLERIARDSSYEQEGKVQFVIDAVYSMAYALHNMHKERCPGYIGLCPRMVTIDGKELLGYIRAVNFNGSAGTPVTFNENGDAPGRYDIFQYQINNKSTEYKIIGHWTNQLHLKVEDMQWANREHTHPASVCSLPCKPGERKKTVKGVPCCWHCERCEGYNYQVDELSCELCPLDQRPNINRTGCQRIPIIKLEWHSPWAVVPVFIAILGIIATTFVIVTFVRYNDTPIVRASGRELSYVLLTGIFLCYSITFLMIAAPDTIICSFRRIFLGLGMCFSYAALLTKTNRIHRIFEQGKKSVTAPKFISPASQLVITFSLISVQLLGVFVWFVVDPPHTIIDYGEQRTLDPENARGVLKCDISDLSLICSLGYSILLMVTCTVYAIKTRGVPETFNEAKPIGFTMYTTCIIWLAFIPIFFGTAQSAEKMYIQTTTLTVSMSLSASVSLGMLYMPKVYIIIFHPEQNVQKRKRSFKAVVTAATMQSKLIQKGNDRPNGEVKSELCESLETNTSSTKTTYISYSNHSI

SMILES | z-score
CC(C)[C@H](NC(=O)NCCc1ccc(Cl)cc1)C(=O)O | 0.54
CCCS(=O)(=O)N1CCCC(C(=O)NC2CCCCC2)C1 (configuration not stated) | 0.0604
CC(C)OC(=O)c1cccnc1SCC(=O)N(C)c1ccccc1 | -0.698
CN(c1ccc(OCC(=O)OCC(=O)Nc2ccc(F)cc2)cc1)S(=O)(=O)c1ccc(Cl)cc1 | -0.231
CCOC(=O)c1c(-c2ccc(C)o2)csc1NC(=O)CSc1nnc(C)s1 | -1.11
Cc1occc1C(=O)Nc1ccccc1NC(=O)c1ccoc1C | 0.13
CN(C)c1cccc(C(=O)Nc2ccc3nc4n(c(=O)c3c2)CCCCC4)c1 | -0.303
Clc1cccc2sc(N3CCOCC3)nc12 | 0.0232
CCC1Cc2c(nc3c4c(nc(N5CCOCC5)c(C#N)c24)NC(C)=N3)O1 (configuration not stated) | -0.387
COc1ccc(-c2[nH]ncc2/C=N\NC(=O)c2ccc(C(C)(C)C)cc2)cc1OC | -0.413
O=C(CSc1nc2ccccc2c(=O)n1Cc1ccco1)NCc1ccco1 | -0.352
COCCn1c(SCC(=O)NCc2ccco2)nc2cccnc21 | 0.0661
O=C(COc1ccccc1)Nc1nccs1 | 1.35
CCCc1cc(-c2n[nH]c(=S)n2C(C)c2ccccc2)cs1 (configuration not stated) | 10.9 (active)
COC(=O)C1=C(C)N(CCc2ccccc2)C(=O)C1 | -0.0388
CC1(C)CC(=S)Nc2ccccc2S1 | 7.97 (active)
Clc1cccc(-c2cc3nc4c(c(N5CCN(c6cnccn6)CC5)n3n2)CCCC4)c1 | -0.109
CCC(c1nnnn1CCOC)N(Cc1ccc(C)cc1)Cc1cc2cc(OC)ccc2[nH]c1=O (configuration not stated) | 0.378
Cc1ccc(CNC(=S)Nc2ccc(C)c([N+](=O)[O-])c2)cc1 | 0.255
COc1ccc(N=C2C(=Nc3ccc(OC)cc3)N(c3ccc(OC)cc3)C(=S)N2C)cc1 | -0.0804
O=S(=O)(NCc1csc(-c2cccnc2)n1)c1ccc(Cl)s1 | 0.124
CCOC(=O)Cc1csc(NC(=O)c2ccc(Br)o2)n1 | 0.017
CC1(C)CC(=O)c2cn3nc(C(F)(F)F)nc3nc2C1 | -0.129

SMILES | z-score
O=C(C[n+]1ccc2ccccc2c1)Nc1cc(C(F)(F)F)ccc1Cl | -0.746
Cc1cc(C)cc(C(=O)OCC(=O)Nc2cccc(S(=O)(=O)NC3=NCCCCC3)c2)c1 | 0.0544
Cc1ccc(S(=O)(=O)N2CCCCC2)cc1NC(=O)CSc1ccc2c(c1)OCCO2 | -0.361
CCOc1ccc(NC(=O)CCC(=O)N/N=C/c2ccc([N+](=O)[O-])s2)cc1 | 2.1
Cc1ccccc1-c1nnc(Cc2ccccc2)o1 | -0.211
FC(F)(F)COc1nc(N2CCCCC2)nc(N2CCNCC2)n1 | 2.6
CCOC(=O)/C=c1\s/c(=C\c2ccc(C)cc2)c(=O)n1CC(=O)NCc1ccco1 | 0.0354
Cc1ccc(C2CC2c2n[nH]c(=S)n2-c2ccc(C)cc2)cc1 (configuration not stated) | 2.34
CCOC(=O)CC(=O)CSc1nc2cc(C)ccc2cc1C | 0.9
CCCn1cc(NC(=O)C2CC(c3cccc(Br)c3)=NO2)cn1 (configuration not stated) | -0.352
CCCn1c(=N)n(CC(=O)c2ccco2)c2ccccc21 | -0.051
O=C(CCCCCn1c(=S)[nH]c2ccc(Br)cc2c1=O)NCC1CCCO1 (configuration not stated) | 1.92
COc1cc(C(=O)CSc2nncn2C)cc(OC)c1OC | -0.245
O=C1c2oc3ccccc3c(=O)c2C(c2cccc(O)c2)N1c1ccccn1 (configuration not stated) | -0.576
O=C(O)c1ccc2c(c1)ncn2C1CCCCCC1 | 0.321
S=C(NCc1ccco1)Nc1cccc(Cl)c1 | 0.899
COc1ccc(NC(=O)CCC(=O)N/N=C/c2ccc([N+](=O)[O-])s2)cc1 | -0.189
CCOC(=O)N1CCN(CC(=O)Nc2ccc(C)c(Br)c2)CC1 | -0.241
Cc1ccccc1OCC(O)Cn1nnc2ccccc21 (configuration not stated) | -0.244
O=C(NCC(c1cccnc1)N1CCN(c2ccccc2F)CC1)c1cccc(Cl)c1 (configuration not stated) | 0.459
CCCCn1c(-c2csc(C(C)C)c2)n[nH]c1=S | 6.36 (active)
COCCCNC(=O)C1CCCCN1S(=O)(=O)c1ccc(F)cc1 (configuration not stated) | 0.633
COc1cccc2sc(Nc3nnc(-c4cccs4)o3)nc12 | 17.4 (active)

SMILES | z-score
O=C1CC(N2CCC(O)(c3ccc(Cl)cc3)CC2)C(=O)N1 (configuration not stated) | 0.198
CCOCCCNc1nc2ccccc2[nH]1 | -0.0367
Cc1cccc(-n2c(C)nc3sccc3c2=O)c1 | 1.99
CCOc1ccccc1NC(=O)c1cc(S(=O)(=O)N2CCC3(CC2)OCCO3)ccc1F | -0.432
CCc1ccc(S(=O)(=O)N2CC(=O)Nc3ccccc32)cc1 | -0.195
O=C(NNC(=O)C1COc2ccccc2O1)c1ccccc1 (configuration not stated) | 0.0265
CCc1cccc(NC(=O)COc2ccccc2)c1 | 0.78
COC(=O)NNC(=O)c1cccc(C)c1 | -0.067
CC(C)=C1SC(N2CCCCC2)=NC1=O | 1.93
CCn1c(=O)c2ccccc2n2c(SCC(=O)N3CCc4ccccc4C3)nnc12 | 1.51
Cc1cc(N2CCC(C(=O)NC3CC3)CC2)nc(-c2ccccc2)n1 | 1.41
CCCC(=O)Nc1sc2c(c1C(=O)OC)C(C(=O)OC)CC2 (configuration not stated) | -0.0731
CCCCOc1ccc(C(=O)OC2CC(C)N(C)CC2C)cc1 (configuration not stated) | 3.48 (active)
CCSc1nc2[nH]ncc2c(=O)[nH]1 | -0.145
O=C(O/N=C\c1ccc(N2CCCCC2)c([N+](=O)[O-])c1)c1cccc(C(F)(F)F)c1 | 0.31
Cc1ccc(OCC(=O)N/N=C\c2ccc(-c3cccc(C(=O)O)c3)o2)c(C)c1 | 3.24 (active)
Cc1ccc(C(=O)OCC(=O)Nc2sccc2C(N)=O)cc1NC(=O)c1ccco1 | -0.747
CC(C)CNC(=O)c1ccccc1NC(=O)Nc1ccccc1 | 0.337
Cc1sc2ncnc(SCC(=O)N3CCCC3=O)c2c1C | 2.71
CC(C)n1c(CCC(=O)O)ccc1-c1ccccc1 | 2.11
CCn1ncc(Cl)c1C(=O)NC(C)c1ccccc1 (configuration not stated) | 0.00989
CCCn1nnc(NC(=O)COc2ccc(CC)cc2)n1 | -0.0151
Cc1cccc2sc(NC(=O)CSCc3ccccc3)nc12 | 0.801

SMILES | z-score
CCCCOC(=O)c1ccc(NC(=S)NC(=O)c2c(Br)c(C)nn2C)cc1 | 4.24 (active)
Cc1oc(-c2cccc(Cl)c2)nc1CN1CCC(C(=O)NCc2ccco2)CC1 | -4.86 (active)
CCC(C)n1c(-c2ccco2)nc2nc3ccccc3nc21 (configuration not stated) | -1.06
Cc1ccc(Nc2c([N+](=O)[O-])cc(C(=O)N3CC(=O)Nc4ccccc43)cc2[N+](=O)[O-])c(C)c1 | -0.162
CN(C1CCCCC1)S(=O)(=O)c1ccc(S(=O)(=O)N2CCN(CCC#N)CC2)cc1 | 0.242
Cc1ccc(/C(O)=C2/C(=O)C(=O)N(CCN3CCOCC3)C2c2cccs2)cc1 (configuration not stated) | -0.157
COc1cc2c(cc1NC(=O)COc1ccc3ccccc3c1)oc1ccccc12 | -0.183
COc1cc(-c2nnc(SCC(=O)N3CCCC3)o2)cc(OC)c1OC | 2.2
Cc1ccc(C2CC(=O)c3cnc(NC(=O)c4ccco4)nc3C2)cc1 (configuration not stated) | -0.398
COc1cc(S(=O)(=O)N(Cc2ccccn2)Cc2ccco2)ccc1-n1cnnn1 | -0.493
C=CCCCCCCCCc1nc(=S)[nH][nH]1 | 9.76 (active)
Cc1ccc(NC(=O)/C(=C\c2ccccc2)NC(=O)/C=C/c2ccccc2)cc1 | -0.26
Cc1ccc2nc(SCC(=O)NC3CCCc4ccccc43)[nH]c2c1 (configuration not stated) | 0.164
COc1ccc(S(=O)(=O)N(CC(=O)N2CCN(c3ccccc3)CC2)c2ccccc2)cc1 | 2.25
O=C(Nc1ccc2c(c1)OCCO2)c1ccc2nccnc2c1 | 0.215
Oc1ccc(-c2n[nH]c(=S)n2Cc2ccco2)cc1 | -0.11
COc1ccc(CNCCC(c2ccc(F)cc2)c2ccc(OC)cc2)cc1 (configuration not stated) | 3.72 (active)
COc1ccc(C2Nc3ccccc3C(=O)N2Cc2ccco2)cc1COc1ccc(F)cc1 (configuration not stated) | -0.406
CC(/C=C\c1cccnc1)=C/C(=O)O | -0.175 and 6.26 (active)
COc1nc(-c2ccccc2)cc(C(F)(F)F)n1 | 0.0363
CCOC(=O)c1ccc(NC(=S)NC2CCCC2)cc1 | 2.61
C/C(=N\NC(=S)Nc1cccc(C)c1)c1cccc(N)c1 | 3.42 (active)
CCOC(=O)Nc1cc2c(cc1C(C)=O)OCO2 | 0.657

SMILES | z-score
CCn1c(SC(C)C(=O)OC)nnc1-c1c[nH]c2ccccc12 (configuration not stated) | -0.657
CCn1c(=NC(=O)CSC(C)=O)sc2cc(OC)ccc21 | 0.477
CCOC(=O)Cc1csc(NC(=S)NC(=O)c2cccc([N+](=O)[O-])c2)n1 | 0.802
O=C(NC(=S)NCc1ccc2c(c1)OCO2)c1ccccc1 | 1.1
COc1ccc(S(=O)(=O)Nc2ccc(C)cc2)cc1OC | -0.166
COc1ccc(-c2noc(CCC(=O)Nc3cc(Cl)c(OC)cc3OC)n2)cc1 | -0.134
O=C(O)CCCC(=O)NCCc1ccncc1 | 0.0989
Cc1ccc(CNC(=O)/C=C/c2c(Cl)cccc2Cl)cc1 | -0.641
COc1ccc(/C=C2\CCOC2=O)cc1 | 0.296
Cc1ccc2oc(-c3ccc(C)c(NC(=S)NC(=O)c4cccs4)c3)nc2c1 | 0.703
CC(=O)Nc1nc(-c2ccccc2)c(-c2ccccc2)o1 | -0.185
COc1cc(OC)nc(NC(=O)CSc2nc3ccccc3o2)n1 | -0.294
CCCN(CC(=O)Nc1cc(Cl)cc(Cl)c1)CC(=O)Nc1ccc(F)c(F)c1F | -0.209
CC1c2c([nH]c3ccccc23)CCC1C(=O)O (configuration not stated) | 0.673
Cc1ccc(/C=C(\C#N)c2nc3ccccc3[nH]2)s1 | -0.0719
CC(C)C(c1nnnn1Cc1ccco1)N1CCN(C2CCCC2)CC1 (configuration not stated) | -0.255
C=C(C)CNC(=S)Nc1nc2c(cc1C(=O)OCC)CCCC2 | 3.56 (active)
CCOC(=O)C1C(=O)CC(C)(O)C(C(=O)OCC)C1c1ccc(OC)cc1 (configuration not stated) | -0.0838
CS(=O)(=O)Nc1ccc(C(=O)NC2CCCC2)cc1 | -0.00695
Cc1ccccc1OCC(=O)N1N=C(C(F)(F)F)CC1(O)C(C)(C)C (configuration not stated) | 1.61
